# In the library only some 4.6% were active in any assay of this set; here they are far more common.
# ADAM17 inh – inhibits human ADAM17; P78536; recombinant ADAM17, EDANS/DABCYL FRET peptide cleavage; inhibition, % at 6.95 µM; hit rate 0.83% among 370,000; AID 720648;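 active = inhibition above the mean of compounds lying between control limits plus 3 SD, set per campaign, cut at about 8.5% in these data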;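 note: 0% = DMSO-only wells as the low control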
# Target sequence (P78536 215-824 limits assumed): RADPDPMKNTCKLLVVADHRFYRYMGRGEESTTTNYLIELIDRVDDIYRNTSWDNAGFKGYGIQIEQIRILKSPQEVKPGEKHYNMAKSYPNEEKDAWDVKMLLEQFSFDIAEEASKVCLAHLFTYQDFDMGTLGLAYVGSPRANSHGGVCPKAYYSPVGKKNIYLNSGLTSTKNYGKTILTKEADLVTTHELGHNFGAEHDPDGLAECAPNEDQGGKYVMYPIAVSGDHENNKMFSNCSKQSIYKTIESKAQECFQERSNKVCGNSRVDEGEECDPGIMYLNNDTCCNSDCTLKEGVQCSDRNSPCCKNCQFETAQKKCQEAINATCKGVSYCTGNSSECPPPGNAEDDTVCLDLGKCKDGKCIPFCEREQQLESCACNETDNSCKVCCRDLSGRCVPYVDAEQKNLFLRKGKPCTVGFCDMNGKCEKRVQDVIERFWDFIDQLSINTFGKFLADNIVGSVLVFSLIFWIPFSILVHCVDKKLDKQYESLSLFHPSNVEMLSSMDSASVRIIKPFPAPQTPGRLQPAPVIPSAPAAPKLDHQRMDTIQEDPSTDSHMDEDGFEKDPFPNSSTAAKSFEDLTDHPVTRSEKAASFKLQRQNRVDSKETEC
# NR3A LBD binder – modulators (binders) of human NR3A ligand-binding domain | NR3A LBD differential scanning fluorimetry, Tm shift; 0% = protein alone, 100% = glycine-bound protein | Tm shift relative to glycine control, % at 25 µM | hit rate 2.5% among 340,000 | AID 1259313;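 active = melting temperature shift of at least 10% of the positive control shift, at one fixed dose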
# FAS TE block – FAS thioesterase (human) inhibition; P49327; recombinant FAS-TE, OMFH fluorogenic substrate, fluorescence endpoint; inhibition, % at 15 µM; hit rate 0.67% among 360,000; AID 602261;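 active = compounds whose normalised, plate-corrected inhibition of enzyme fluorescence in the single-dose primary screen is 50% or more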;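 note: 0% = DMSO with enzyme and 100% = substrate without enzyme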
# ADAM10 inh – inhibits human ADAM10; recombinant ADAM10, EDANS/DABCYL FRET peptide cleavage, 3 h; hit rate 0.62% among 370,000; O14672; inhibition, % at 7 µM;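 active = inhibition above a per-campaign cutoff equal to the mean of compounds falling between control-based bounds plus 3 SD, cut at about 20% in these data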;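 note: 0% = DMSO wells while the 100% control is not disclosed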
# KLK7 zymogen act – activates the human kallikrein-7 zymogen. purified proKLK7, EDANS-DABCYL substrate fluorescence; 100% is mature enzyme control, 0% vehicle. activation, % at 7 µM. hit rate 0.9% among 370,000. AID 652039;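 active = activation above the mean of all tested compounds plus 3 SD, computed per campaign excluding outliers beyond control limits, cut at about 13% in these data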
# ADAM10 ctr – counter-screen for ADAM17 exosite inhibitors: inhibitors of human ADAM10 | shares compounds with ADAM17 inh | recombinant ADAM10, EDANS/DABCYL FRET peptide cleavage, 3 h | inhibition, % at 6.95 µM | hit rate 47% among 2,900 | AID 743256;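 active = mean inhibition over the triplicate runs exceeds the activity threshold set in the earlier primary screen, cut at about 20% in these data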;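 note: 0% = DMSO wells and 100% = marimastat wells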
# ADAM17 confirm – human ADAM17 inhibition, confirmation; shares compounds with ADAM17 inh; recombinant ADAM17, EDANS/DABCYL QFRET peptide cleavage; inhibition, % at 6.95 µM; hit rate 65% among 2,900; AID 743257;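 active = mean inhibition across replicates above the hit cutoff set in the primary screen, cut at about 8.5% in these data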;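 note: 0% = DMSO wells and 100% = marimastat wells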
# Active calls of the source: *; i = inactive; . = not tested or not shown.
SMILES,ADAM17 inh,NR3A LBD binder,FAS TE block,ADAM10 inh,KLK7 zymogen act,ADAM10 ctr,ADAM17 confirm
O=C(Nc1cccc(S(=O)(=O)N2CCCCC2)c1)c1cccs1,2,-3,5,17,0,.,.
CN1CC[C@@H]2CN(S(=O)(=O)c3ccccc3)[C@H](c3ccccc3Br)C[C@@H]21,-2,.,.,-5,1,.,.
CCOC(=O)C1=C(O)/C(=C\c2cccs2)N=C1C,10.0*,7,-10,16,0,1,4
Cc1ccc(S(=O)(=O)N2C[C@H]3C(=O)C[C@@H](c4cccc(C)c4)N(S(=O)(=O)c4ccc(C)cc4)[C@H]3C[C@H]2c2ccccc2)cc1,8.9*,.,27,4,-1,10,7
C=CCC[C@@H](Cc1ccc(F)cc1)C(=O)OC[C@@H](Cc1c[nH]c2ccccc12)NC(=O)[C@@H](CC=C)CC(=O)N(CCO)Cc1ccccc1,9.5*,3,23,7,0,37*,21*
Nc1[nH]c(C(=O)c2ccc(Br)cc2)c(-c2ccc(Cl)cc2[N+](=O)[O-])c1C(=O)NCCc1c[nH]c2ccccc12,9.3*,.,.,5,0,15,14*
Cc1ccc(S(=O)(=O)N2[C@H](c3ccccc3)CC(=O)[C@@H]3CN(S(=O)(=O)c4ccccc4C)[C@H](c4ccccc4)C[C@@H]32)cc1,-3,.,28,-10,0,.,.
Cc1cccc(-c2noc(-c3ccccc3C(=O)NCC3CCCO3)n2)c1 (stereo not given),1,0,-4,2,0,.,.
Cc1ccc(C2c3c(n[nH]c3C(C)C)C(=O)N2c2ccccc2)cc1 (stereo not given),5,.,.,-15,0,.,.
O=C(NC1CCCC1)[C@@H]1CCCN1C(=O)[C@@H](NS(=O)(=O)c1ccc(F)cc1F)C1CCCCC1,3,.,.,-17,0,.,.
O=C(Cc1ccccc1)NC1CCN(C(=O)NCc2ccccc2)CC1,-1,4,-7,3,-1,.,.
CCOc1ccc(-n2c(COc3ccccc3)nnc2SCC(=O)Nc2ccc(OCc3ccccc3)cc2)cc1,2,.,.,10,0,.,.
Cc1ccc(S(=O)(=O)CNC(=S)c2cccc(Cl)c2)cc1,11*,0,-2,19,0,48*,26*
CN(C)S(=O)(=O)c1cc([N+](=O)[O-])ccc1N1CCCCCC1,10*,-1,11,13,0,18,11*
CC(C)C[C@H](NC(=O)c1[nH]cnc1C(=O)Nc1ccccc1)C(=O)OC(C)(C)C,14*,-8,24,27*,0,40*,20*
O=C1[C@@H](C2CC2)[C@@H]2c3ccccc3C=NN2[C@@H]2c3ccccc3C=NN12,2,.,.,1,0,.,.
C[C@H](CO)N1C[C@H](C)[C@@H](CN(C)Cc2ccc3c(c2)OCO3)Oc2cc(Br)ccc2S1(=O)=O,8.9*,.,20,12,-1,25*,14*
O=[N+]([O-])c1cc([N+](=O)[O-])c(Oc2cccnc2Br)cc1NN1CCCCC1,11*,0,19,3,0,26*,15*
COC(=O)c1cc2c(c3c4cc(C)ccc4n(S(=O)(=O)c4ccccc4)c13)C(=O)N(Cc1ccc(C(F)(F)F)cc1)C2,-2,.,.,-1,0,.,.
Cc1cc(C)cc(S(=O)(=O)N2CCN(c3nc(-c4cccs4)nc4ccccc34)CC2)c1,-5,.,.,-13,.,.,.
COc1ccccc1NS(=O)(=O)c1ccc(-c2cnc(C3CC3)o2)cc1,-1,2,12,3,1,.,.
COc1c(OC(C)=O)ccc(/C=C/c2ccc3ccccc3n2)c1[N+](=O)[O-],17*,2,59*,17,0,25*,14*
Cc1ccc(S(=O)(=O)N2C[C@@H](C)[C@]3(C2)[C@H](O)[C@H](OC(=O)NCc2ccccc2F)C[C@H]2C(=O)N(c4ccccc4)C(=O)[C@H]23)cc1,9.2*,.,28,14,0,37*,20*
Cc1cc(S(=O)(=O)Nc2ccc(C(=O)N3CCN(c4ccccc4O)CC3)cc2)ccc1F,10.0*,-3,6,17,0,16,8.6*
CC[C@@H]1C=C(C(=O)O)[C@H](c2ccc(C)cc2)N1S(=O)(=O)c1ccc(C)cc1,-3,-1,-5,-10,0,.,.
SMILES,ADAM17 inh,NR3A LBD binder,FAS TE block,ADAM10 inh,KLK7 zymogen act,ADAM10 ctr,ADAM17 confirm
COc1ccccc1C1N(c2ccc(Cl)cc2)C(=O)C2CCCN21 (stereo not given),9.8*,0,-10,6,0,-7,3
COC(=O)C1=C(C)N=C2SC(C)C(=O)N2C1c1cccs1 (stereo not given),9.6*,-5,-8,11,0,1,4
Cc1nn(Cc2noc(C(=O)NCCc3ccccn3)n2)c(C)c1Br,1,-3,-3,15,0,.,.
CCCCCCC12Cc3cc(OC)c(OC)cc3C(O1)C1=C(O2)C(C)(C)CCC1=O (stereo not given),-2,.,.,-11,2,.,.
C=CCC[C@@H](Cc1ccc(F)cc1)C(=O)OC[C@H](C)NC(=O)[C@@H](CC=C)CC(=O)N(CCO)Cc1ccccc1,9.8*,-2,18,19,0,6,7
Cc1onc(-c2ccccc2Cl)c1C(=O)Nc1ccc2c(c1)OCO2,10*,0,1,2,0,11,9
C[C@H](CO)N1C[C@H](C)[C@@H](CN(C)S(C)(=O)=O)OCc2cn(nn2)CCCC1=O,2,.,.,-6,0,.,.
O=S(=O)(Cc1ccc(Cl)cc1)NCC1CCCO1 (stereo not given),0,-1,-7,11,1,.,.
COc1ccc(C(C(=O)N(C)C2CCCC2)N(Cc2ccc(F)cc2)C(=O)c2csc3ccc(Cl)cc23)cc1OC (stereo not given),5,.,.,11,1,.,.
CCOC(=O)CN1C(=O)[C@]2(OCCC=C[C@H]2C)c2cc(OC)ccc21,-5,.,.,-15,0,.,.
C[C@@H]1CN([C@H](C)CO)C(=O)c2cc(NC(=O)Cc3ccccc3)ccc2O[C@H]1CN(C)Cc1ccc(Oc2ccccc2)cc1,9.2*,1,18,19,1,28*,19*
Cc1ccc(C2=NNC(=O)C(P(=O)(c3ccccc3)c3ccccc3)C2)cc1 (stereo not given),9.4*,0,-5,2,1,7,4
CCOC(=O)[C@]12CCCCC/C=C\1N(Cc1ccc(OC)cc1)C(=O)[C@H]2CC(=O)N1CCCCC1,0,.,.,5,0,.,.
C[C@H]1CN([C@@H](C)CO)C(=O)c2cc(NC(=O)Cc3ccccc3)ccc2O[C@H]1CN(C)Cc1ccccc1,0,-1,-11,-3,0,.,.
CCCCN(CCCC)S(=O)(=O)c1ccc(NC(=O)c2cccs2)cc1,12*,8,31,16,1,32*,16*

# High-throughput results deposited in PubChem BioAssay by several laboratories.
